ssDAF-12 act: S. stercoralis DAF-12 activation, primary screen. HEK293 ssDAF-12/GRIP1 lit1-tk-luc reporter, luminescence; % of 3 µM dafachronic acid response. activation, % at 6.8 µM. 370,000 compounds, 1% hits. AID 652126;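 active = activation above the mean over all tested compounds plus 3 SD, cut at about 0.9% in these data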
DAX1 inh-1: DAX1 (NR0B1) inhibition, primary screen. HEK293T StAR-luciferase reporter, SF-1/DAX-1 repression relief. inhibition, % at 6.8 µM. 370,000 compounds, 1.1% hits;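 active = inhibition above the mean over all tested compounds plus 3 SD, cut at about 3.6% in these data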;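 also: higher inhibition means more luminescence from relief of DAX-1 repression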
DAX1 inh-2: inhibits human nuclear receptor DAX1; inhibition, % at 6.75 µM; P51843; AID 504766; 340,000 compounds, 0.99% hits; HEK293 Gal4-DAX1 luciferase reporter, luminescence;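 active = inhibition above the mean over all tested compounds plus 3 SD, cut at about 4.2% in these data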;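 also: inhibition shows as a rise in luminescence from relieved DAX1 repression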
Target sequence (P51843 207-470 limits assumed): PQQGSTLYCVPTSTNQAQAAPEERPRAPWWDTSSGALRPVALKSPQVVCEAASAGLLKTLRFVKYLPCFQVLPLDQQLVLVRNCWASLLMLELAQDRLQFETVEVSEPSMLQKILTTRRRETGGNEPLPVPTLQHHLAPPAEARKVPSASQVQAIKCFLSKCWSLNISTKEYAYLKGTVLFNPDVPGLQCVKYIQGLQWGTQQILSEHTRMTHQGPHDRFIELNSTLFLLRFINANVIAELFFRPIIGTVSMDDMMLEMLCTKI
hgDAF-12 ag: hgDAF-12 agonism, primary luciferase screen; 370,000 compounds, 1.8% hits; HEK293 GAL4-hgDAF12 UAS-luciferase reporter, agonist luminescence; normalized to butyrate control; AID 687014; activation, % at 6.8 µM;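 active = activation above a cutoff set at the mean of all screened compounds plus 3 SD, cut at about 10% in these data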
hcDAF12 agonist: activators of H. contortus DAF-12 nuclear receptor. HEK293 hcDAF-12 lit1-tk-luc reporter, luminescence; 0% DMSO, 100% Δ7-dafachronic acid. activation, % at 6.8 µM. 370,000 compounds, 1.4% hits. AID 652067;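 active = activation above the mean of all tested compounds plus 3 SD, cut at about 5.5% in these data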
SMARCA2 activ: increases SMARCA2 function in MMTV reporter cells; MG213 cells, MMTV-luciferase reporter, dexamethasone, overnight; 370,000 compounds, 1% hits; activation, % at 9.1 µM; in the data active = activation above about 7.8%
LXR ag: LXR-beta agonism as hcDAF-12 counter-screen. 3,400 tested, under 10 active. AID 743027. activation, % at 6.8 µM. HEK293 Gal4-LXR tk-luc reporter, luminescence, 24 h; normalized: DMSO 0%, positive control 100%. shares compounds with hcDAF12 agonist;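 active = mean percent activation of the reporter above a cutoff set as the average over tested compounds plus their standard deviation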
hcDAF12 ag: confirmation of H. contortus DAF-12 agonists; shares compounds with hcDAF12 agonist; HEK293 hcDAF-12 lit1-tk-luc reporter, luminescence; % of Δ7-dafachronic acid response; activation, % at 6.8 µM; 3,400 compounds, 61% hits; AID 743032;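 active = mean activation across triplicate tests above the threshold derived from the earlier primary screen, cut at about 5.5% in these data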
hgDAF12 ag: confirmation of H. glycines DAF-12 agonists | shares compounds with hgDAF-12 ag | 3,300 compounds, 80% hits | activation, % at 6.8 µM | AID 743050 | HEK293 GAL4-hgDAF12 luciferase reporter, agonist mode; percent of butyrate response;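 active = mean activation over triplicate wells above the hit cutoff derived from the earlier primary screen, cut at about 11% in these data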
LXRb DAF12 ctr: activates human LXR-beta, counter-screen for DAF-12 agonists. shares compounds with hgDAF-12 ag. HEK293 Gal4-LXR luciferase reporter, 24 h. activation, % at 6.8 µM. 3,300 tested, under 10 active;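 active = mean activation of the triplicate above a set limit carried over from the primary screen, none filed active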
Large screens that a line does not name were inactive (follow-up assays come after a bar, where shown). Most compounds without a hit are left out; they make up all but 4.8% or so of the library.

Cc1nc2nc(-c3ccc(F)cc3)cn2nc1C	hgDAF-12 ag 14, hcDAF12 agonist 7.1 | LXR ag inactive | hcDAF12 ag inactive | hgDAF12 ag 12 | LXRb DAF12 ctr inactive
COc1ccc(C(=O)N=c2nc3ccccn3s2)cc1	ssDAF-12 act 1.3, hgDAF-12 ag 17, hcDAF12 agonist 14 | LXR ag inactive | hcDAF12 ag 6.0 | hgDAF12 ag 11 | LXRb DAF12 ctr inactive
Cc1nn(CC(=O)N2c3ccccc3NC(=O)C2(C)C)c(C)c1[N+](=O)[O-]	none
NC(=O)c1c(NC(=O)c2ccc(F)cc2)sc2c1CCC2	ssDAF-12 act 2.0, hgDAF-12 ag 15, hcDAF12 agonist 13 | LXR ag inactive | hcDAF12 ag 12 | hgDAF12 ag 20 | LXRb DAF12 ctr inactive
CC(=O)N1CCCN(C(=O)c2ccc3nc(Cc4ccccc4F)oc3c2)CC1	none
Cc1ccc(C(=O)Nc2ccc3c(c2)OCCO3)o1	hgDAF-12 ag 13, hcDAF12 agonist 9.2 | LXR ag inactive | hcDAF12 ag inactive | hgDAF12 ag 14 | LXRb DAF12 ctr inactive
O=C(NCc1ccc(Cl)cc1)C1CCCN(S(=O)(=O)c2cnc[nH]2)C1 (stereo not given)	none
Cc1ccc(-c2nc(-c3ccncc3)no2)c(Cl)c1	ssDAF-12 act 1.5, hgDAF-12 ag 16, hcDAF12 agonist 7.6 | LXR ag inactive | hcDAF12 ag 8.5 | hgDAF12 ag 16 | LXRb DAF12 ctr inactive
Cc1ccc(S(=O)(=O)NC(CC(=O)O)c2ccccc2)cc1 (stereo not given)	none
Clc1ccc(Nc2ncnc3c2cnn3-c2ccccc2)cc1	none
O=C(Nc1nc2ccccc2[nH]1)c1ccccc1	ssDAF-12 act 1.4, hgDAF-12 ag 14, hcDAF12 agonist 13 | LXR ag inactive | hcDAF12 ag 14 | hgDAF12 ag 14 | LXRb DAF12 ctr inactive
O=C(O)c1cc(N/N=C/c2ccc(-c3ccccc3)cc2)ccc1Cl	ssDAF-12 act 1.3, hgDAF-12 ag 24, hcDAF12 agonist 11 | LXR ag inactive | hcDAF12 ag 12 | hgDAF12 ag 25 | LXRb DAF12 ctr inactive
O=C(Cc1nc2ccccc2[nH]1)c1ccc([N+](=O)[O-])cc1	none
O=C(c1ccc(Cl)cc1)c1oc2ccccc2c1CS(=O)c1ccc(Cl)cc1 (stereo not given)	none
CC(=NC1CCCCC1)C1=C(O)c2ccccc2C1=O	DAX1 inh-1 4.2, hgDAF-12 ag 16, hcDAF12 agonist 8.1 | LXR ag inactive | hcDAF12 ag 5.8 | hgDAF12 ag 15 | LXRb DAF12 ctr inactive
Cc1nc(NC(=O)c2cc3ccccc3o2)sc1C	hgDAF-12 ag 14, hcDAF12 agonist 10 | LXR ag inactive | hcDAF12 ag 8.1 | hgDAF12 ag 17 | LXRb DAF12 ctr inactive
CC(=O)c1ccc(NC(=O)CSc2ccc(-c3sc(C)nc3C)nn2)cc1	none
O=C(Nc1ccc(F)c(F)c1)c1ccc2c(c1)OCO2	none
Cc1nc(NC(=O)c2ccccc2O)sc1C	none
Cc1ccc(NC(=O)Nc2ccc3c(c2)N(C)C(=O)CS3)nc1	none
COC(=O)c1cc(C)ccc1/C=C1/Cc2c(C)cc(C)cc2C1=O	none
CCOc1ccc(NC(=S)NCCCN2CCN(c3ccc(OC)cc3)CC2)cc1	none
O=C(O)C(Cc1cn[nH]n1)=NO	none (no result: ssDAF-12 act, DAX1 inh-1, hgDAF-12 ag, hcDAF12 agonist, SMARCA2 activ)
O=C(Nc1ccc2c(c1)CCC2)c1cc2ccccc2o1	ssDAF-12 act 1.6, hgDAF-12 ag 17, hcDAF12 agonist 7.9 | LXR ag inactive | hcDAF12 ag inactive | hgDAF12 ag 22 | LXRb DAF12 ctr inactive
O=[N+]([O-])c1ccc2nc(-c3ccc(Cl)cc3)[nH]c2c1	ssDAF-12 act 1.2, DAX1 inh-1 4.1, hgDAF-12 ag 22, hcDAF12 agonist 9.9 | LXR ag inactive | hcDAF12 ag 5.9 | hgDAF12 ag 20 | LXRb DAF12 ctr inactive
O=C(CNC(=O)c1cccs1)NCCN1CCN(Cc2ccccc2)CC1	none
CC(C)c1ccc(N2C(=NC(=O)C3CC3)SC3CS(=O)(=O)CC32)cc1 (stereo not given)	none
CC1CCC(NC(=O)c2ccc3c(c2)OCO3)CC1 (stereo not given)	DAX1 inh-1 9.1, hgDAF-12 ag 15, hcDAF12 agonist 9.0 | LXR ag inactive | hcDAF12 ag 8.6 | hgDAF12 ag 19 | LXRb DAF12 ctr inactive
COc1ccc(C(O)c2nc(-c3cnc4ccccc4c3)cs2)cc1 (stereo not given)	none (no result: DAX1 inh-2)
Cc1cccc(-n2ncc3c(N4CCC(C)CC4)ncnc32)c1	DAX1 inh-1 7.6, hgDAF-12 ag 24, hcDAF12 agonist 6.6 | LXR ag inactive | hcDAF12 ag 6.2 | hgDAF12 ag 13 | LXRb DAF12 ctr inactive
O=C(/C=C/Nc1ccc(F)c(F)c1)c1cccs1	hgDAF-12 ag 15, hcDAF12 agonist 16 | LXR ag inactive | hcDAF12 ag 15 | hgDAF12 ag 23 | LXRb DAF12 ctr inactive
O=C(NCc1ccccc1)c1cnc(Cc2c[nH]c3ccccc23)c(I)c1	none (no result: DAX1 inh-2)
O=[N+]([O-])c1c(N2CCN(CCO)CC2)nc2ccccn12	none
CC(C)(C)c1ccc2c(c1)C(=O)c1ccccc1C2=O	DAX1 inh-1 4.4, hgDAF-12 ag 20, hcDAF12 agonist 11 | LXR ag inactive | hcDAF12 ag inactive | hgDAF12 ag 13 | LXRb DAF12 ctr inactive
CC1=NN(c2ccccc2)C(=O)C1N=Nc1cccc(O)c1 (stereo not given)	ssDAF-12 act 1.6, hgDAF-12 ag 14, hcDAF12 agonist 18 | LXR ag inactive | hcDAF12 ag 13 | hgDAF12 ag 19 | LXRb DAF12 ctr inactive
O=C(Nc1nc2ccccc2[nH]1)c1cccc(Cl)c1	hgDAF-12 ag 16, hcDAF12 agonist 8.2 | LXR ag inactive | hcDAF12 ag 5.8 | hgDAF12 ag 17 | LXRb DAF12 ctr inactive
O=C(Nc1ccc2c(c1)OCO2)c1ccc2c(c1)OCO2	ssDAF-12 act 2.1, hgDAF-12 ag 14, hcDAF12 agonist 7.3 | LXR ag inactive | hcDAF12 ag 9.3 | hgDAF12 ag 15 | LXRb DAF12 ctr inactive

Compound activity from PubChem BioAssay.
